Screens (PubChem)
Shown are actives, neighbours in structure and some others; about 4.6% of the full set was active somewhere.
hgDAF12 agonist = H. glycines DAF-12 receptor agonists, primary screen, cell-based, luminescence, HEK293, GAL4 fusion, UAS-luciferase; HEK293 GAL4-hgDAF12 UAS-luciferase reporter, agonist luminescence; normalized to butyrate control; activation, % at 6.8 µM; Nuclear hormone receptor DAF-12 (Heterodera glycines), GAL4 fusion; 370,000 compounds, 1.8% hits;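 active = activation above a cutoff set at the mean of all screened compounds plus 3 SD, cut at about 10% in these data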;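 note: 0% = DMSO wells and 100% = sodium butyrate wells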
DAX1 inh-1 = DAX1 (NR0B1) inhibitors on StAR promoter, primary screen, cell-based, luminescence, SF-1 (NR5A1), full-length DAX-1. HEK293T StAR-luciferase reporter, SF-1/DAX-1 repression relief. inhibition, % at 6.8 µM. 370,000 compounds, 1.1% hits. AID 652010, 2013;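 active = inhibition above the mean over all tested compounds plus 3 SD, cut at about 3.6% in these data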;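 note: 0% = DAX-1 cells with DMSO and 100% = cells lacking DAX-1 with DMSO; higher inhibition means more luminescence from relief of DAX-1 repression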
ssDAF-12 act = S. stercoralis DAF-12 nuclear receptor activators, primary screen, cell-based, luminescence, HEK293, GRIP1 co-expression, lit1-tk-luc. Nuclear hormone receptor DAF-12 (Strongyloides stercoralis). HEK293 ssDAF-12/GRIP1 lit1-tk-luc reporter; % of 3 µM dafachronic acid response. activation, % at 6.8 µM. 370,000 compounds, 1% hits. AID 652126, 2013;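 active = activation above the mean over all tested compounds plus 3 SD, cut at about 0.9% in these data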;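 note: 0% = DMSO-only wells and 100% = 3 µM delta7-dafachronic acid wells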
Wee1 stabilizer = Wee1 degradation inhibitors, primary screen, cell-based, HeLa, Wee1K328M-luciferase, luminescence. Wee1-like protein kinase (Homo sapiens), P30291. HeLa Luc-Wee1K328M stability; 100% = proteasome inhibitor MG132 effect. reporter increase, % at 5 µM. 220,000 compounds, 1.2% hits;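 active = activation above the mean of all tested compounds plus 3 SD, set per screening run, cut at about 8.8% in these data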;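 note: cells exposed to compound for 20 h before luminescence read; 0% = DMSO alone and 100% = MG132 at 30 µM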
Target sequence (P30291 whole entry K328M): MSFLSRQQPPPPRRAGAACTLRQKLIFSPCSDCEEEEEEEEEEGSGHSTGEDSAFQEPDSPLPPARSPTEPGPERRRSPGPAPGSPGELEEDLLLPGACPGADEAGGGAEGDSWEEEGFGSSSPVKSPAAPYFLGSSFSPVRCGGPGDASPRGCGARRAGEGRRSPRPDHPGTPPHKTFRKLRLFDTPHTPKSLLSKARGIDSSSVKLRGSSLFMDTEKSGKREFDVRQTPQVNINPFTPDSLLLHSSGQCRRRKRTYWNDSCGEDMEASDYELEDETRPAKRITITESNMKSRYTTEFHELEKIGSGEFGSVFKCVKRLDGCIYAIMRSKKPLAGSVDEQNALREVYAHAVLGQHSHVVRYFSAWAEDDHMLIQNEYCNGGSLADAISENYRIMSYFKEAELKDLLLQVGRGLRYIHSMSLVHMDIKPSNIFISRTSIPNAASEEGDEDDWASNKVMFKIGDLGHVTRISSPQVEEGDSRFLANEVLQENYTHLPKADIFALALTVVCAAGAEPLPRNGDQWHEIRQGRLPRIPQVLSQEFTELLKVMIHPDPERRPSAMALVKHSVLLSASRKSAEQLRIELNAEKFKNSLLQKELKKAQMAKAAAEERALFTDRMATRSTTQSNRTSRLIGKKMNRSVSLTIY
hcDAF-12 act = H. contortus DAF-12 nuclear receptor activators, primary screen, cell-based, luminescence, HEK293, lit1-tk-luc reporter; AID 652067, 2013; activation, % at 6.8 µM; HEK293 hcDAF-12 lit1-tk-luc reporter; 0% DMSO, 100% Δ7-dafachronic acid; 370,000 compounds, 1.4% hits;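 active = activation above the mean of all tested compounds plus 3 SD, cut at about 5.5% in these data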;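 note: 100% = response to 3 µM Δ7-dafachronic acid high control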
DAX1 inh-2 = DAX1 (NR0B1) inhibitors, primary screen, cell-based, HEK293, Gal4-DAX1, luciferase luminescence | 340,000 compounds, 0.99% hits | inhibition, % at 6.75 µM | AID 504766, 2011 | HEK293 Gal4-DAX1 luciferase reporter | Nuclear receptor subfamily 0 group B member 1 (Homo sapiens), P51843;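 active = inhibition above the mean over all tested compounds plus 3 SD, cut at about 4.2% in these data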;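 note: 0% = DAX1-transfected cells with DMSO and 100% = empty-vector control cells with DMSO; inhibition shows as a rise in luminescence from relieved DAX1 repression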
* hit, by the source's call; · = no result shown.

SMILES	hgDAF12 agonist	DAX1 inh-1	ssDAF-12 act	Wee1 stabilizer	hcDAF-12 act	DAX1 inh-2
Cc1ccccc1CN1C[C@H]2CON(C)[C@H]2C[C@H]1c1cccc(Br)c1	0	0	-1	·	0	-1
CN(C(=O)CSc1nc2ccccc2c(=O)n1-c1ccccc1F)C1CCS(=O)(=O)C1 (centres undefined)	-3	-1	0.9*	·	1	-1
Cc1c(NC(=O)C2CCCN(S(=O)(=O)c3ccc(Cl)s3)C2)c(=O)n(-c2ccccc2)n1C (centres undefined)	-1	-1	-1	·	-1	·
CCc1ccc2nc(N)sc2c1	11*	3	0	3	2	6.4*
O=C(O)CC(C(=O)O)n1nc(-c2ccccc2)cc1-c1ccccc1 (centres undefined)	5	1	0	1	5.8*	1
Cc1c(CBr)[n+](=O)c2c(n1[O-])C(Br)CCC2Br (centres undefined)	-1	-1	1.4*	3	2	1
O=C(CSc1ccc(-c2ccccc2)nn1)N1CCCCC1	7	2	1.0*	-1	5	1
CCC(CC)NC(=O)Cc1ccccc1[N+](=O)[O-]	2	1	0	-1	5.6*	1
Cc1ccc(S(=O)(=O)N2CCOCC2)cc1C(=O)N1CCN(c2ccc(C(F)(F)F)cn2)CC1	-5	-2	-2	·	-4	-2
O=C(/C=C/Nc1ccc(S(=O)(=O)Nc2ncccn2)cc1)c1ccc(Cl)c(Cl)c1	0	1	-1	0	3	4
O=C(O)CN1C(=O)C=CC1=O	3	0	-1	·	1	4.7*
Cc1ccc(C(=O)Nc2nc3ccc(S(C)(=O)=O)cc3s2)s1	7	2	0	0	4	1
C[C@H](NC(=O)c1ccco1)C(=O)Nc1cccc([N+](=O)[O-])c1	3	0	-2	0	1	5.3*
Cc1ccc(-c2nc3sc(C#N)c(N)n3c(=O)c2C#N)cc1	9	0	0	-1	3	4.8*
COCCCNC(=O)Cn1nnc(-c2ccccc2NC(=O)c2ccccc2F)n1	-4	-1	-2	0	-1	-1
CCCn1c(O)c(C=Nc2ccccc2)sc1=S	5	0	-1	-2	0	3
Cc1cc(C)nc(NC(=S)NC(=O)c2ccccc2)n1	1	0	0	·	0	2
CCNS(=O)(=O)c1ccc2c(c1)n(C)c(=O)n2C	-2	0	-2	-1	-1	2
CN(C(=O)c1ccc2nc(N)sc2c1)c1ccccc1	-1	0	-1	·	-1	-1
CCNc1nc(-c2cc(C)n(Cc3ccco3)c2C)cs1	0	0	0	2	3	5.0*
Cc1ccc(-c2ccc3nnc(SCC(N)=O)n3n2)cc1	-3	1	-2	-1	0	7.0*
C=CCOc1ccc(/C=C(\C#N)C(=O)Nc2ccccn2)cc1OC	-1	0	-1	·	-1	4.7*
CC(C)N1CCc2c(sc(NC(=S)NC(=O)c3ccccc3)c2C#N)C1	4	1	-2	2	8.3*	2
O=C(O)c1ccccc1C(=O)c1ccc2oc(=O)[nH]c2c1	1	-1	-1	·	0	1
COc1ccc(OC)c(NS(=O)(=O)c2ccc(Br)s2)c1	·	·	·	9.0*	·	·
SMILES	hgDAF12 agonist	DAX1 inh-1	ssDAF-12 act	Wee1 stabilizer	hcDAF-12 act	DAX1 inh-2
O=C(c1ccco1)[C@@H]1[C@@H]2C(=O)N(c3ccc(Br)cc3)C(=O)[C@@H]2C2c3ccccc3C=CN21 (some centres undefined)	1	0	1.2*	1	3	1
COC(=O)C1CN(Cc2ccc(F)cc2)CCS(=O)(=O)N1Cc1cn(CCOC(C)=O)nn1 (centres undefined)	0	0	-2	·	2	·
O=C(CC1Oc2ccccc2NC1=O)NCc1ccc(Cl)cc1 (centres undefined)	1	0	-1	0	3	4.4*
O=C1c2ccccc2C(=O)N1c1ccccc1	1	0	-2	·	-2	5.2*
Cc1ccc(Cl)c(NC(=O)CSc2n[nH]c(=O)n2C2CC2)c1Cl	0	1	-1	·	-2	-1
O=C(Nc1ccon1)c1cnc2sccn2c1=O	3	0	-1	4	3	0
c1ccc(-c2nc(NCc3cccnc3)c3oc4ccccc4c3n2)cc1	8	-1	0	-3	6.3*	-2
CN(C)c1ccc(C(=O)N/N=C/c2ccccn2)cc1	12*	3.6*	0	·	1	0
O=C(Nc1ccc(F)cc1)C1COc2ccccc2O1 (centres undefined)	6	0	0	·	2	1
C[C@H]1[C@@H](OC(=O)NCc2ccc(C(F)(F)F)cc2)CC[C@@]23CCCN2C(=O)CCC[C@@H]13	-4	·	-2	·	-1	·
COc1ccc2oc(-c3ccc(C)c(NC(=O)c4ccc(N5CCOCC5)c([N+](=O)[O-])c4)c3)nc2c1	11*	2	0	2	3	1
CN(Cc1ccc(C(C)(C)C)cc1)C(=O)c1ccc2c(c1)OCO2	0	1	0	·	2	2
COc1ccc(C(=O)/C=C/c2ccccc2)c(O)c1	8	1	-1	0	1	1
O=C(CCCc1ccccc1)c1ccccc1	6	2	-1	·	5.6*	4.9*
C/C(CC(=O)Nc1ccc(Cl)c(C(F)(F)F)c1)=N\NC(=O)c1cccc(O)c1	0	-1	-2	-4	1	0
Cn1c(-c2ccc(F)cc2)cnc1SCC(=O)N1CCCCC1	12*	2	0	6	3	1
